The panel holds about 83,000 compounds, 20% with a hit somewhere; the sample as a whole holds those more often.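 Cell lines were cultured in 96-well plates, exposed to a single compound concentration, and assessed for percent growth 48 hours later.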 Unmarked numbers belong to inactive results. The source made the active and inactive calls. Rule for the calls: active = growth percent below 10; inactive = the rest.
Columns and labels:
Assay in all cases: NCI-60 one-dose screen, 48 h (100 = growth as untreated, 0 = no growth, -100 = all killed)
Settings in all cases: 10 µM unless noted
NCI-H23 lung = system: NCI-H23 lung
NCI-H226 lung = system: NCI-H226 lung
NCI-H322M lung = system: NCI-H322M lung
HOP-62 NSCLC = system: HOP-62 NSCLC
NCI-H460 lung = system: NCI-H460 lung
HOP-92 NSCLC = system: HOP-92 NSCLC
NCI-H522 lung = system: NCI-H522 lung
A549/ATCC NSCLC = system: A549/ATCC NSCLC
786-0 renal = system: 786-0 renal
COLO 205 colon = system: COLO 205 colon
DU-145 prostate = system: DU-145 prostate
K-562 leukemia = system: K-562 leukemia
MALME-3M melanoma = system: MALME-3M melanoma
MDA-MB-231 breast = system: MDA-MB-231 breast
RXF 393 renal = system: RXF 393 renal
SF-268 CNS = system: SF-268 CNS
SF-295 CNS = system: SF-295 CNS
SF-539 CNS = system: SF-539 CNS
UACC-257 melanoma = system: UACC-257 melanoma
M14 melanoma = system: M14 melanoma

Row | Compound | growth (NCI-H23 lung) | growth (NCI-H226 lung) | growth (NCI-H322M lung) | growth (HOP-62 NSCLC) | growth (NCI-H460 lung) | growth (HOP-92 NSCLC) | growth (NCI-H522 lung) | growth (A549/ATCC NSCLC) | growth (786-0 renal) | growth (COLO 205 colon) | growth (DU-145 prostate) | growth (K-562 leukemia) | growth (MALME-3M melanoma) | growth (MDA-MB-231 breast) | growth (RXF 393 renal) | growth (SF-268 CNS) | growth (SF-295 CNS) | growth (SF-539 CNS) | growth (UACC-257 melanoma) | growth (M14 melanoma)
1 | CCOC(=O)C1=C(C(=O)c2ccc(Br)cc2)C(c2ccc(Br)cc2)NC(=S)N1 (stereo not given) | 98% | 94.9% | 97.3% | 88.4% | 101% | 96.3% | 95.9% | 100% | 106% | 118% | 113% | 106% | 107% | 109% | 109% | 98.6% | 102% | 99.5% | 109% | 97.2%
2 | N#Cc1c(N2CCOCC2)nc(=S)[nH]c1-c1ccco1 | 74.5% | 63.2% | 74.5% | 35.7% | 50.1% | -11.6% (active) | 49.6% | 83.6% | 65.8% | 75.7% | 79.2% | 88.4% | 2.17% (active) | 61.1% | 71.3% | 77.3% | 47.4% | 78.5% | 92.8% | 39.8%
3 | CCc1ccc(NC(=O)N[C@@H](Cc2cc(F)cc(F)c2)C(=O)N[C@@H]2C(=O)N3C[C@H](O)C[C@H]3C(=O)N3CCOC[C@H]3C(=O)N[C@@H](C)C(=O)N3C[C@H](C)C[C@H]3C(=O)O[C@H]2C)cc1 | 34.5% | 63.2% | 84.3% | 72.9% | 46.5% | 10.3% | 27% | 79.3% | 89.1% | 11.1% | 42.6% | 24.7% | 39.4% | 16.1% | 88.1% | 29.1% | 81.9% | 55.8% | 21.5% | 84.8%
4 | CCC(Br)(CC)C(=O)c1ccc(OCC(=O)O)c(Cl)c1Cl | 103% | 87.4% | 112% | 119% | 96% | 102% | 82.1% | 91.5% | 117% | 108% | 114% | 114% | 107% | 107% | 88.8% | 100% | 81.6% | 96.9% | 124% | 116%
5 | O=C1NC(=O)c2cc([N+](=O)[O-])cc3cccc1c23 | 97.6% | 106% | 89% | 121% | 98.5% | 80.2% | 77.5% | 89.7% | 98.6% | 105% | 106% | 131% | 107% | 100% | 98.2% | 98% | 114% | 105% | 76.7% | 93.3%
6 | Cn1cc(-c2noc(-c3cn(C)c4ncc(Br)cc34)n2)c2cc(Cl)ccc21 | 75.1% | 88% | 47.4% | 50.5% | 25.8% | 76.7% | 63.1% | 96.6% | 53.7% | 66.4% | 87% | 66.3% | 35.4% | 57.2% | 105% | 59.1% | 63% | 48.9% | 99.2% | 82.4%
7 | CC(C)C1=NOC(=O)C1=Cc1cn(-c2cccnc2)nc1-c1ccccc1 | 107% | 106% | 100% | 100% | 103% | 92.6% | 82.7% | 94.8% | 82.2% | 107% | 104% | 72.7% | 111% | 96% | 64.8% | 102% | 98.1% | 104% | 111% | 103%
8 | [2H]C1([2H])CCN(C(=O)C2CC2)c2cc(NS(=O)(=O)c3ccc(-c4cccc(C(N)=O)c4)cc3)ccc21 | 44% | 61.1% | 64.6% | 29.1% | 17.3% | 33.3% | 14% | 45.2% | 81.8% | 37.7% | 72% | 20.7% | 39.6% | 42.3% | 48.4% | 51.9% | 19.8% | 23.4% | 47.7% | 86.4%
9 | C=CCCCCCCCCC(=O)OC(C)C | 98.4% | 102% | 94% | 97.5% | 100% | 82.3% | 91.7% | 99.2% | 104% | 105% | 101% | 107% | 78.9% | 97.4% | 93.2% | 96.9% | 98.8% | 104% | 94.9% | 96.4%
10 | CCN(CC)c1ccc2cc(C(Nc3ccc(Br)c(C(F)(F)F)c3)c3nnnn3C(C)(C)C)c(=O)oc2c1 (stereo not given) | 100% | 86.1% | 99.6% | 94% | 91.9% | 87.5% | 77.9% | 86.3% | 99.8% | 101% | 103% | 88.2% | 88% | 86.9% | 82.9% | 85.3% | 103% | 101% | 93.3% | 103%
11 | C#C[C@]1(O)CC[C@H]2[C@@H]3CC=C4c5nc(Nc6ccccn6)sc5CC[C@]4(C)[C@H]3CC[C@@]21C | 34.7% | 38.1% | 35.8% | -10.4% (active) | 4.83% (active) | -24.5% (active) | -6.06% (active) | 14.5% | -69.6% (active) | 35% | 17.2% | 2.53% (active) | 10.9% | -23.1% (active) | -66% (active) | -24% (active) | -72.2% (active) | -64.7% (active) | -54.7% (active) | -35.9% (active)
12 | Cc1cc(N2CCCCCC2)nc(N2CCN(CC(=O)Nc3ccc4c(ccn4Cc4ccccc4)c3)CC2)n1 | 48.3% | 53.5% | 80.7% | 54.1% | 36.7% | 8.3% (active) | 55% | 46.8% | 39% | 31.2% | 70.7% | 12.1% | 50.9% | 54.6% | 6.02% (active) | 71.2% | 20.4% | 55.7% | 61.3% | 15.6%
13 | O=C1Nc2ccccc2/C1=C/C(=O)c1ccc(N2CCCCC2)cc1 | 75.7% | 86.7% | 96.6% | 102% | 77.9% | 56.7% | 61.7% | 95.1% | 98.7% | 74.6% | 66.8% | 68.2% | 69.8% | 82.1% | 77% | 71.7% | 103% | 79.3% | 97.7% | 107%
14 | COC(=O)[C@@H](NC(=O)NC(=O)NC(=O)CI)C(C)C | 93.8% | 85.1% | 103% | 86.3% | 89.3% | -17.7% (active) | -85.9% (active) | 94.6% | -25.1% (active) | 38.6% | 106% | 15.2% | -46.4% (active) | 72.5% | 83.3% | 95.8% | 95.3% | 92.7% | 87.1% | 85.8%

— PubChem BioAssay (NCI)
